# Assay outcomes as filed in PubChem.
# VHR inh abs = VHR1 phosphatase inhibitors, primary screen, biochemical, absorbance, uHTS; recombinant VHR phosphatase, pNPP absorbance; inhibition, % at 13.3 µM; 0.52% of 290,000 active; in the data active means inhibition above about 50%
# Target sequence (P51452 whole entry, looked up): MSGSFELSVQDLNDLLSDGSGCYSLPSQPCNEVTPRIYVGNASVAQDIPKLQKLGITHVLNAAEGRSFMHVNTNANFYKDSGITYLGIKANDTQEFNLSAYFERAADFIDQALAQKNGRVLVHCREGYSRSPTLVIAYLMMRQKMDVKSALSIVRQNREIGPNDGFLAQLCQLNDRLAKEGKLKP
# GDH-TPI counter-1 = GDH-TPI coupling enzyme inhibitors, primary screen, artefact control for M. tuberculosis FBA inhibitor project, biochemical, absorbance, full deck. GDH-TPI coupled enzyme counterscreen, NADH absorbance. inhibition, % at 4.8 µM. 1.2% of 360,000 active; in the data active means inhibition above about 30%;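 further: 0% = DMSO wells and 100% = wells lacking the enzyme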
# Mtb betalactam = beta-lactam sensitization of Mtb H37Rv, H37Rv. AID 434955, 2010. 0.27% of 330,000 active. M. tuberculosis H37Rv growth with meropenem, percent inhibition. inhibition, % at 25 µM; call rule not given here;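 further: growth measured after seven days incubation then overnight dye step; 0% = bacteria only wells and 100% = bacteria with antibiotic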
# Mtb hypoxia rep = PubChem AID 1159583 | fluorescence inhibition, % (no concentration beside the values) | M. tuberculosis hypoxia-regulated fluorescent reporter, fluorescence | 0.1% of 300,000 active; in the data active means fluorescence inhibition mostly above about 23%, no sharp cut-off; inactive means mostly below about 17%
# Mtb FBA inh = Mtb FBA enzyme inhibitors, primary screen, biochemical, fluorescence, strain H37Rv; Fructose-bisphosphate aldolase (Mycobacterium tuberculosis (strain ATCC 25618 / H37Rv)), …; purified M. tuberculosis FBA, fluorescence read-out; inhibition, % at 1 µM; 2.3% of 360,000 active;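 further: 0% = vehicle and 100% = reference inhibitor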
# Target sequence (P9WQA3 whole entry, looked up): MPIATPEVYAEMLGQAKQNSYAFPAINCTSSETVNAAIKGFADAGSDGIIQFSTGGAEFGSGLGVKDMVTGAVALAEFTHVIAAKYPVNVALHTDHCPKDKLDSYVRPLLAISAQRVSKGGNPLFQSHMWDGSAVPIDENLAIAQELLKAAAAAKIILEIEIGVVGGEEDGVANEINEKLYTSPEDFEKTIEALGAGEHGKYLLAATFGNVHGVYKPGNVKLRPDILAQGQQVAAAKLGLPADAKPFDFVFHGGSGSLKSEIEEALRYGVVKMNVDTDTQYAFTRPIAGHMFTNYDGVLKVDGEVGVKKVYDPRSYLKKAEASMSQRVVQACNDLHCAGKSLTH
# Mtb FBA inh conf = M. tuberculosis aldolase blockers, biochemical, fluorescence, strain H37Rv, confirmation; shares compounds with Mtb FBA inh; purified M. tuberculosis FBA, fluorescence read-out; inhibition, % at 1 µM; 78% of 5,600 active; AID 651616, 2012;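 further: 0% = vehicle wells and 100% = reference inhibitor wells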
# GDH-TPI counter-2 = GDH-TPI coupling enzyme inhibitors, artefact control for M. tuberculosis FBA inhibitor project, biochemical, fluorescence, high throughput | inhibition, % at 1 µM | 81% of 5,600 active | GDH-TPI coupled enzyme counterscreen | shares compounds with Mtb FBA inh; in the data active means inhibition above about 10%
# The depositor's hits bear a star; ? = inconclusive; nt = no result given; + = active, no number. The list is not random: actives were taken first. Their share in the collection is about 3.6%. Unless noted, no stated cut-off is given here; in the data, active means inhibition above about 27%; inactive means the rest.
SMILES,VHR inh abs,GDH-TPI counter-1,Mtb betalactam,Mtb hypoxia rep,Mtb FBA inh,Mtb FBA inh conf,GDH-TPI counter-2
O=C1CCCN1CCCNc1nc2c(S(=O)(=O)c3ccccc3)nnn2c2ccc(Cl)cc12,4,-1,-1,10,41*,1,-2
Cc1ccc(OCC(=O)Oc2ccc(C(C)C)cc2)cc1,-10,-13,-12,6,30*,183*,130*
CCOC(=O)C1=C(C)NC2=C(C(=O)CCC2)C1c1cccnc1 (stereo not given),20,13,?,-8,36*,9,4
CN(C(=O)C1CCOC1)c1nnc(-c2ccccn2)s1 (stereo not given),3,19,3,nt,15,nt,nt
CS(=O)(=O)c1ccc2c(c1)sc1nc(=O)c(/C=C3/C=CC(=O)C(O)=C3)c(N)n12,nt,17,4,14,6,nt,nt
Cc1cc(N2CCOCC2)nc2cc(O)ccc12,-3,14,-6,1,32*,87*,70*
CCOC(=O)CNC(=O)N1Cc2cc(-c3cccc(F)c3)ccc2-n2nncc2C1,nt,nt,nt,nt,-2,nt,nt
COc1ccc(-c2nnc(-c3cccnc3)o2)cc1,-3,-3,-5,22,83*,154*,126*
COc1cc(OC)cc(-c2c(C#Cc3ccsc3)c3cc(-c4cccc5[nH]ccc45)ccc3n2C)c1,nt,20,-1,6,21,nt,nt
O=S(=O)(Nc1ccc(-c2cn3c(n2)SCC3)cc1)c1cccs1,6,12,0,-4,0,nt,nt
CCCCCCCN1CCC(=O)N(C(CO)Cc2ccccc2)CC1 (stereo not given),nt,nt,nt,19,nt,nt,nt
Cc1ccc(-n2nc(C)c3c(C)c(CCC(=O)NC(C)c4ccccc4)c(C)nc32)cc1 (stereo not given),15,7,-3,2,3,nt,nt
Cc1ccsc1C=NNC(=O)c1nnn(-c2nonc2N)c1-c1ccc2c(c1)OCO2,nt,nt,nt,-1,nt,nt,nt
COc1ccc(C2NN=C(c3ccc(C)cc3)S2)cc1OC (stereo not given),-10,8,4,1,38*,+,+
O=C(COc1ccc2c3c(c(=O)oc2c1)CCC3)NC(Cc1ccc(Cl)cc1)C(=O)O (stereo not given),8,12,-4,nt,21,nt,nt
Nc1c(C(=O)Nc2ccccc2)sc2nc(N3CCOCC3)c3c(c12)CCCC3,nt,22,nt,nt,51*,158*,160*
Cc1ccc2nc(-c3ccc(O)cc3)c(Nc3ccc4c(c3)OCCO4)n2c1,38,2,2,1,36*,+,162*
CCOC(=O)c1[nH]c2ccc(OC)cc2c1NC(=O)CN1CCC2(CC1)OCCO2,-1,10,3,5,47*,134*,104*
CCOc1ccc(C=NNC(=O)C(C)N(c2ccc(OC)cc2)S(C)(=O)=O)cc1 (stereo not given),nt,nt,nt,4,nt,nt,nt
O=C(CN1C(=O)/C(=C\c2ccccc2Br)Oc2ccccc21)NCCCN1CCOCC1,-5,18,8,-3,41*,58*,53*
CCCNC(=O)c1c(N)n(CC2CCCO2)c2nc3ccccc3nc12 (stereo not given),12,15,6,1,99*,101*,79*
O=C(COc1cccc2cccnc12)NN=Cc1ccc(O)cc1,nt,nt,nt,3,nt,nt,nt
Cn1c(=O)c2cc(NC(=O)NCc3ccc(F)cc3)ccc2n1Cc1cccc(C(F)(F)F)c1,nt,6,nt,nt,98*,152*,139*
COC(=O)C1=CN(Cc2cccs2)C=C(C(=O)OC)C1c1cccc(OC)c1OC,19,9,6,6,53*,82*,75*
O=C(O)CCc1nn2c3ccccc3n(Cc3ccccc3F)c2nc1=O,18,5,-2,-5,37*,110*,87*
SMILES,VHR inh abs,GDH-TPI counter-1,Mtb betalactam,Mtb hypoxia rep,Mtb FBA inh,Mtb FBA inh conf,GDH-TPI counter-2
O=C(NN=Cc1cccnc1)C(O)c1ccccc1 (stereo not given),nt,nt,nt,2,nt,nt,nt
CC(C)(C)C(=O)c1sc2nc(-c3cccs3)cc(C(F)(F)F)c2c1N,0,-1,-11,-4,30*,49*,47*
COc1ccc2oc(=O)c(C(=O)NC(C)c3ccccc3)cc2c1 (stereo not given),-19,12,-7,0,44*,142*,87*
COc1ccccc1Oc1coc2c(CN3CCN(C)CC3)c(O)ccc2c1=O,5,17,5,0,80*,91*,73*
Cc1cc(N/N=C/c2c[nH]c3ccccc23)c2ccccc2n1,7,3,-3,nt,3,nt,nt
Cc1ccc2nc3c(cc(C(N)=S)c(=N)n3CCCOC(C)C)c(=O)n2c1,24,4,?,4,48*,84*,66*
COc1ccc(NC(=O)COc2ccc(C=NNC(=O)c3cccnc3)cc2OC)cc1,nt,nt,nt,8,nt,nt,nt
CC1CN(C(C)CO)C(=O)Cc2cc(NS(=O)(=O)c3cn(C)cn3)ccc2OC1CN(C)C(=O)Nc1ccc(F)cc1 (stereo not given),nt,nt,nt,17,nt,nt,nt
CN(C)C=Nc1nc2ncc(-c3ccc(Cl)cc3)c(N=CN(C)C)n2n1,nt,nt,nt,-4,nt,nt,nt
Cc1ccsc1C=NNC(=O)c1nnn(-c2nonc2N)c1CN(C)c1ccccc1,nt,nt,nt,-3,nt,nt,nt
Cc1ccc(S(=O)(=O)Nc2cccc(C(=O)N3CCOCC3)c2)cc1,22,-3,2,12,-1,nt,nt
COc1cccc(C=NNC(=O)C(=O)NCc2ccco2)c1O,nt,nt,nt,14,nt,nt,nt
Cc1[nH]c2ccc(C(=O)N3CCN(c4ccc(F)cc4)CC3)cc2c1C,6,9,2,2,30*,158*,120*
COC(=O)CNC(=O)CSc1nc2sccc2c(=O)n1-c1ccccc1,10,-4,-6,3,2,nt,nt
CNC(=O)c1[nH]cnc1C(=O)Nc1cccc(OC)c1,-11,8,63,nt,71*,+,199*
Cc1cc(OCC(=O)NCc2cccnc2)c2c3c(c(=O)oc2c1)CCCC3,9,4,-7,12,106*,55*,37*
Cc1ccc(C=Nn2cnnc2)s1,nt,nt,nt,13,nt,nt,nt
CC(C)(C)OC(=O)NCCCCC(C(=O)N1CCN(C(=O)OC(C)(C)C)CC1)n1cc(CCC(=O)O)nn1 (stereo not given),nt,nt,nt,0,nt,nt,nt
C#CCNC(=O)C1=CC(c2ccc(C(F)(F)F)cc2)C(CCCO)C(OCC)O1 (stereo not given),nt,nt,nt,2,nt,nt,nt
Cc1cccn2c(=O)c3cc(C(=O)NCc4ccco4)c(=N)n(CCc4ccccc4)c3nc12,11,4,64,4,53*,90*,81*
CNc1cncc(-c2cc(OC)c(OC)c(OC)c2)n1,nt,23,nt,nt,96*,+,+
N#Cc1ccc(-c2ccc(OCC(O)CN3CCCCC3)cc2)cc1 (stereo not given),11,7,4,5,58*,116*,81*
O=C1C2C(c3ccccc3)=NN(c3ccccc3)C2C(=O)N1c1ccccc1 (stereo not given),-3,0,2,16,5,nt,nt
